Compound activity: PubChem, several laboratories
A selection: hits, their analogues and other compounds. The true share with any hit is near 4.9%.
HSF1 inh: HSF1 inhibition. activity change, negative = inhibition, % at 7.5 µM (by protocol). NIH3T3-HGL HSE-luciferase, MG132-induced, luminescence 8 h; active compounds read low. actives 0.77% (n = 300,000);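 active = more than half of replicate wells show activity change below -50%, luminescence cut by over half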;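 note: luciferase reports HSF-1 transcriptional activity via heat shock element; 0% = median of DMSO wells and -100% = zero luminescence signal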
MPTP inh: blocks calcium-induced mitochondrial swelling; isolated mouse mitochondria, Ca2+ swelling absorbance, 30 min; inhibition, % at 10 µM; actives 1.4% (n = 360,000);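 active = inhibition of 50% or more, scaled per plate between neutral and stimulator controls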;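 note: 0% = DMSO wells given calcium and 100% = 1 mM EGTA wells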
HSP90 inh: HSP90 refolding inhibition in rabbit reticulocyte lysate; luciferase refolding luminescence, 3 h; inhibition, % at 5.6 µM; actives 0.91% (n = 290,000);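 active = inhibition above the screen-wide mean plus 3 SD, computed separately per campaign, cut at about 16% in these data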;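 note: 0% = DMSO wells and 100% = 60 µM geldanamycin wells; inhibitors lower the luminescence because luciferase stays unfolded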
dFosB activator: mouse delta FosB homodimer activation; purified delta FosB, TAMRA-CDK5 oligo fluorescence polarization; percent of positive-control signal above neutral wells; activation, % at 25 µM; actives 0.99% (n = 340,000); AID 493131;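 active = mean activation above about 17%, with every replicate also reaching it, limit read from the data, passing the limit was not always enough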
Target sequence (P13346 whole entry, looked up): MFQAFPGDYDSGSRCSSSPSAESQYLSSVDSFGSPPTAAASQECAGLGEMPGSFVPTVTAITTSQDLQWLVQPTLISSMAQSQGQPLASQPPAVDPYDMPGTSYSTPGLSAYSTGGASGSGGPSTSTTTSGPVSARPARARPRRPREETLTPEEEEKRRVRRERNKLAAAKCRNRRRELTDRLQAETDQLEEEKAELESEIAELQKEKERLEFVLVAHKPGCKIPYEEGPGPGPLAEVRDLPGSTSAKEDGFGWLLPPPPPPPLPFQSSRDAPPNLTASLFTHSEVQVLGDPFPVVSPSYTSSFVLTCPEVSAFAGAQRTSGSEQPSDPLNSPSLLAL
Platelet DG rel: modulates dense granule release in human platelets; human platelet-rich plasma, SFLLRN dense granule ATP release, luminescence; actives 0.22% (n = 300,000); AID 1663; inhibition, %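 (compounds screened at 7.5 µM in platelet-rich plasma)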;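 active = mean replicate score, as percent of positive control, at or above 50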
HSF-1 act: increases HSF-1 driven luciferase reporter signal; NIH3T3-HGL HSF-1 luciferase reporter, MG132, 8 h; 100% = twice DMSO control signal; activation, % at 9 µM; AID 504408; actives 1.7% (n = 300,000);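 active = mean replicate activation of at least 50% with a set share of replicates each reaching 50%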;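 note: 0% = median of the neutral control wells and 100% = twice that signal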
Numbers without * were called inactive; nt = no result shown.

SMILES	HSF1 inh	MPTP inh	HSP90 inh	dFosB activator	Platelet DG rel	HSF-1 act
O=C(COc1ccccc1Cl)NCCCNC(=O)c1ccco1	-0.2	0.3	-0.5	-2.4	-0.1	16.2
Cc1[nH]c(C)c(C(=O)/C=C/c2ccc([N+](=O)[O-])cc2)c1C	32.9	0.8	8.8	-24.1	4.5	69.7*
COC(=O)c1ccc(-c2nc3cc(Cl)c(N)cc3s2)cc1	-56.7*	-1.2	8.8	5.9	26.3	-65.0
CC(C)(C)C(=O)c1c(N)[nH]c(C(=O)c2ccccc2)c1-c1c(F)cccc1F	nt	0.2	nt	nt	nt	nt
Cc1ccccc1CN1CCN(C(=O)CC(C)C)CC1	-85.9*	0.9	0.7	-1.5	8.3	-88.4
COc1ccc(S(=O)(=O)NCCC(=O)NCc2cccs2)cc1	-70.3*	-1.7	-0.7	-2.9	-1.8	-76.8
CCOc1ccc(OCCC(=O)OCC(=O)N2CCN(S(=O)(=O)c3ccc(Cl)cc3)CC2)cc1	61.6	0.9	5.3	-7.2	-4.5	86.9*
NC(=O)C1CCN(c2ccnc3cc(Cl)ccc23)CC1	-40.6	-1.3	-2.2	6.7	-2.0	-54.0
O=C(Nc1ccc2nn(-c3ccccc3)nc2c1)c1ccco1	15.9	2.2	4.0	-15.3	nt	53.7*
COc1cc(/C=C(/C(=O)c2cccs2)c2nc3ccccc3[nH]2)cc(OC)c1O	268.3	3.5	3.8	-5.8	17.1	351.3*
COc1ccc2[nH]cc(CCNC(=O)c3ccco3)c2c1	nt	-2.6	nt	1.9	nt	nt
COc1cccc(NC(=O)c2cnc(SC)nc2)c1	-3.1	-0.3	0.8	-13.3	13.1	9.8
O=C(CSc1nnc(-c2cnccn2)n1Cc1ccco1)Nc1ccc(Br)cc1	31.1	-0.2	-3.3	-4.6	-2.1	55.1*
CCc1cccc(NC(=O)c2cccc(S(=O)(=O)N3CCN(C)CC3)c2)c1	32.9	-2.3	-4.5	-8.3	17.8	78.3*
c1ccc(-n2cc(CN3CCC(N4CCOCC4)CC3)c(-c3ccc4c(c3)OCO4)n2)cc1	-3.9	-0.9	-4.2	2.2	2.2	-2.9
Cc1ccc(S(=O)(=O)N2CCN(C(=O)COC(=O)COc3ccc(Cl)cc3)CC2)c(C)c1	nt	-0.2	nt	207.5*	nt	nt
S=C(NCc1ccco1)N1CCN(C(c2ccccc2)c2ccccc2)CC1	35.7	3.0	0.6	-6.4	2.1	57.6*
COc1ccc(OC)c2c1C(=O)C(Cl)=C(Cl)C2=O	-69.8*	4.7	9.4	-7.2	65.9*	-71.4
O=C(O)c1cc2cc(F)ccc2[nH]1	-64.3*	0.8	-3.7	0.4	-1.1	-72.2
CC(C)NC1=C(Cl)C(=O)c2ccccc2C1=O	51.1	1.7	10.1	-4.8	2.7	70.4*
CC1CCCCN1CC(=O)Nc1ccccc1Sc1ccccc1 (stereo not drawn)	-59.4*	0.0	-3.8	2.3	4.2	-66.6
O=S(=O)(NCc1ccccn1)c1ccc2ccccc2c1	37.5	0.1	4.6	-0.8	-7.5	72.3*
CCC1Sc2ccc(S(=O)(=O)Nc3ccc(OC)cc3)cc2NC1=O (stereo not drawn)	-56.3*	1.2	3.9	0.1	-19.2	-66.3
CCCS(=O)(=O)NC(=O)C1(C)CCN(C(=O)c2cc(C)nn2C(C)(C)C)C1 (stereo not drawn)	nt	-0.8	nt	nt	nt	nt
COc1ccc(C(=O)O/N=C(/c2ccccc2)c2ccncc2)cc1	1.8	-1.6	-0.6	-15.4	12.4	3.7
SMILES	HSF1 inh	MPTP inh	HSP90 inh	dFosB activator	Platelet DG rel	HSF-1 act
O=[N+]([O-])c1nn(-c2ccc3c(c2)OCCO3)n(O)c1=Nc1ccccc1	-89.1*	-1.1	2.4	-8.2	-67.3	-90.8
CC1CCN(c2ncnc3c2cnn3-c2ccccc2)CC1	34.5	-0.7	-2.5	-15.2	-5.9	56.9*
COc1ccc(S(=O)(=O)N2CCOCC2)cc1NC(=O)CSc1nnc(C2CC2)n1C	nt	-0.5	nt	-4.1	nt	nt
Cc1cc(OCC(O)CNC(C)c2ccccc2)ccc1C(C)C (stereo not drawn)	5.1	6.8	3.4	-16.8	-8.2	20.0
CCOC(=O)c1ccc(NC(=O)/C=C/c2cccs2)cc1	31.9	1.4	4.2	-6.2	1.9	53.2*
CCCn1c(SCC(=O)NC2CCCC2)nnc1C(C)C	-6.0	-1.1	-4.1	0.8	-72.7	-3.9
O=C(Nc1ccc(N2CCOCC2)cc1N1CCOCC1)c1ncoc1-c1cccc(F)c1	-9.4	1.1	-1.1	0.2	-1.5	-8.0
CCOP(=O)(OCC)c1nc(-c2cccc3ccccc23)oc1N1CCOCC1	22.3	-3.5	1.4	-3.8	-2.7	73.7*
O=c1[nH]c2cc3c(cc2cc1CN(CCc1ccccc1)Cc1nnnn1C1CCCC1)OCCO3	5.3	nt	5.1	nt	49.8*	-0.3
COC(=O)C1CCN(CC(=O)Nc2ccccc2Sc2ccccc2)CC1	4.6	9.9	2.7	-11.2	9.3	18.7
O=C1c2ccccc2NC(c2cccc(O)c2)N1Cc1ccco1 (stereo not drawn)	6.7	0.8	4.7	-6.2	-2.9	23.1
CC(=O)N1c2ccc(S(=O)(=O)N3CCC(C(=O)Nc4cc(C)ccn4)CC3)cc2CC1C (stereo not drawn)	3.5	-2.4	-3.4	-10.2	-23.7	10.1
COCCc1nc2ccc(C(=O)N(C)Cc3cccc(-n4nc(C)cc4C)c3)cc2o1	0.1	0.8	-7.6	-8.1	10.6	-6.2
C[C@H]1COc2cccc(N3CCSCC3)c2S(=O)(=O)N1	nt	0.6	nt	nt	nt	nt
OCC1(Cc2cccc(C(F)(F)F)c2)CCN(Cc2cc3ccccc3o2)CC1	43.4	-0.7	0.8	-17.6	3.5	89.1*
Cc1cccc(N2CCN(C(=O)c3[nH]c(C(F)(F)F)nc3-c3ccccc3)CC2)c1C	nt	1.5	nt	nt	nt	nt
C=CCNc1ncnc2c1ncn2[C@H]1CN(Cc2ccc(F)cc2)C[C@@H](CO)O1	nt	-1.3	nt	nt	nt	nt
COc1ccc2nc(SCc3cccc(C)c3)nc(C)c2c1	48.2	7.2	-2.8	3.7	-13.2	94.8*
CC(C)(C)OC(=O)C[C@@H]1C/C=C\C[C@@H](CC(=O)N[C@@H](CO)Cc2ccccc2)C(=O)NCCOC1=O	nt	-0.6	nt	-10.1	nt	nt
Cc1cccnc1C(NC(=O)C1CCN(CCCc2ccccc2)CC1)c1ccc(F)cc1 (stereo not drawn)	nt	0.1	nt	nt	nt	nt
CCOc1ccc(C(=O)Cc2cc3cccc(OC)c3oc2=O)cc1	3.2	-0.7	-0.8	-6.9	0.2	14.6
NC(=O)c1ccccc1N/C=C/C(=O)c1ccc(Cl)cc1	32.6	-1.2	-0.5	-1.7	40.9	44.7
O=C(NCc1ccc2c(c1)OCO2)c1ccc(Cl)c(S(=O)(=O)NCc2ccccc2)c1	6.6	-0.2	0.2	4.8	2.8	1.7
